From PubChem
Compounds with a hit are over-represented: about 8.5% of the library has one in this group of screens.
NPSR antag: qHTS Assay for Antagonists of the Neuropeptide S Receptor: cAMP Signal Transduction; Q6W5P4; CHO-NPSR cells, cAMP TR-FRET, antagonist mode; Potency, µM (series often up to 38.3 µM), for inactives: at the top dose activity change, negative = inhibition, actives largely listed as inhibitors; hit rate 1% among 220,000; AID 1461, 2008; further: potency means the concentration at half of the fitted maximal effect; nearly all actives have a fitted effect of over 50% in size
Target sequence (Q6W5P4 whole entry, looked up): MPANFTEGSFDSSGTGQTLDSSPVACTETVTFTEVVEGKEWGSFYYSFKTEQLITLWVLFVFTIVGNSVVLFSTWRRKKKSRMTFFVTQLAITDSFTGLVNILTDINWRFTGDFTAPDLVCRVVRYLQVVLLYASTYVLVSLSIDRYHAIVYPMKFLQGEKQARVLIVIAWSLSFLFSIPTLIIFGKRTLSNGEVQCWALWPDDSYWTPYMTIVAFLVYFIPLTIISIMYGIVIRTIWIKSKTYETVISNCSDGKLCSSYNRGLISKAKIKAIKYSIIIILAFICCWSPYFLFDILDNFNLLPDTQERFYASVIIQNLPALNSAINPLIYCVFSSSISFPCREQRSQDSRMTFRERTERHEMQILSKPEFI
FBPA coupling cs: qHTS Assay for Inhibitors of Fructose-1,6-bisphosphate Aldolase from Giardia Lamblia: Coupling assay counterscreen; coupling enzyme system counterscreen, AmpLite Red fluorescence; hit rate 0.67% among 290,000; activity change, negative = inhibition, % at 58.2 µM, hits read low; AID 2472, 2010; in the data active means activity change below about -30%
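Coupling enzymes only (glyceraldehyde-3-phosphate) + compound, at 57.5 uM final, 10 min RT; add substrate/coupling/AmpLite Red mix, 20 min RT; fluorescence ex 525/em 598 nm. Actives flag coupling-system interference.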
KDM4E inh: qHTS Assay for Inhibitors of Human Jumonji Domain Containing 2E (JMJD2E) | Potency, µM (titrated, usually from 57.1 µM), for the others: top-dose activity change, negative = inhibition, actives largely listed as inhibitors | JMJD2E catalytic domain, FDH-coupled NADH fluorescence (FDH is formaldehyde dehydrogenase) | hit rate 1.6% among 230,000 | Lysine-specific demethylase 4E (Homo sapiens), B2RXH2; active means well fitted inhibition curve with a large enough effect, not every such curve was filed as active; inconclusive means small, poorly fitted or top-dose-only effect, or another doubt; inactive means no such curve, though single readings can be large or run the other way;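 further: potency means the concentration at half of the fitted maximal effect; 0% = wells with enzyme and -100% = buffer wells without enzyme; nearly all actives have a fitted effect of over 50% in size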
Target sequence (B2RXH2 1-337 limits assumed): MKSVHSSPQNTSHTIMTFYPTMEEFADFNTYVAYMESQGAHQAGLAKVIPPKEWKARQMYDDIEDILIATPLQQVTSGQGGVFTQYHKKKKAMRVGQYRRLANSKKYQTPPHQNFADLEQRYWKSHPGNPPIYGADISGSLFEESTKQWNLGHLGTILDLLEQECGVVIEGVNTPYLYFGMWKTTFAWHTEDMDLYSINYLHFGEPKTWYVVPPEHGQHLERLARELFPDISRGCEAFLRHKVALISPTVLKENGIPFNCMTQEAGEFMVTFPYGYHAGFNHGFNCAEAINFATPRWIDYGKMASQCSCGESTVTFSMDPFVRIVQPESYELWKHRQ
RGS12 GoLoco inh: qHTS Assay for Inhibitors of RGS12 GoLoco Motif Activity (Red Fluorophore). Guanine nucleotide-binding protein G(i) subunit alpha-1 (Homo sapiens), P63096. Gai1:RGS12 GoLoco peptide FP, rhodamine, 10 min. Potency, µM (highest dose often 61.6 µM), inactives show at the highest dose activity, negative = inhibition, usual class: inhibitors. hit rate 0.44% among 230,000. AID 880, 2007; active means well fitted inhibition curve with a large enough effect, not every such curve was filed as active; inactive means no such curve, though single readings can be large or run the other way; further: potency means the concentration at half of the fitted maximal effect; nearly all actives have a fitted effect of over 30% in size
Sfp PPTase inh: qHTS Assay for Inhibitors of Bacillus subtilis Sfp phosphopantetheinyl transferase (PPTase); hit rate 3.5% among 310,000; AID 1490, 2009; Potency, µM, for inactives: largest response in the series, negative = inhibition, most hits filed as inhibitors; Biochemical Sfp PPTase activity, qHTS;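 further: the enzyme is Sfp with the accession as filed and its product quenches rhodamine fluorescence; potency means the concentration at half of the fitted maximal effect; 0% = enzyme reaction without inhibitor and -100% = no enzyme wells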
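Fluorescence-quenching assay: 15 nM Sfp-PPTase preincubated 15 min at room temperature with compound, then 5 uM rhodamine-CoA and 12.5 uM BHQ-2-labelled YbbR peptide added. Fluorescence (ex 525/em 598 nm) read at start and after 30 min; difference gives rate.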
ALDH1A1 inh: qHTS Assay for Inhibitors of Aldehyde Dehydrogenase 1 (ALDH1A1); Purified ALDH1A1, NADH fluorescence, propionaldehyde substrate; Potency, µM (doses to about 75.3 µM), without a hit: at the highest dose activity, negative = inhibition, most hits filed as inhibitors; hit rate 7.3% among 220,000; active means well fitted inhibition curve with a large enough effect, not every such curve was filed as active; inconclusive means small, poorly fitted or top-dose-only effect, or another doubt; inactive means no such curve, though single readings can be large or run the other way;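 further: potency means the concentration at half of the fitted maximal effect; plate controls were no enzyme wells and a reference inhibitor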
Active calls of the source: *; ? = inconclusive; . = no result given; ! = repeats disagree; [ ] = another dose, or the depositor's remark. Unless noted, the call rests on the fitted dose curve; in most records, active means well fitted curve in the direction sought with a large enough effect; inconclusive means small, poorly fitted or top-dose-only effect, or another doubt; inactive means no such curve, though single readings can be large; an effect the other way counts as inactive or inconclusive. Unless noted, on the % scale 0 is the no-effect control and ±100 the full control effect.

SMILES	NPSR antag	FBPA coupling cs	KDM4E inh	RGS12 GoLoco inh	Sfp PPTase inh	ALDH1A1 inh
N#CC1(c2ccccc2)CCN(C2CC(=O)N(c3ccc(F)cc3)C2=O)CC1 (stereo unspecified)	5%	2	-5%	-4%	-6%	32µM*
O=S(=O)(c1ccc(Cl)cc1)c1cc(Cl)c(Cl)cc1Cl	.	-4	.	.	-20%	.
O=C(COc1ccccc1)N1CCN(C2CCCC2)CC1	2%[46.1 µM]	-1	?	-10%	-4%	-4%
CCOc1ccccc1CN1C2CCC1CC(c1ccc(C)cc1)C2 (stereo unspecified)	.	2	.	.	7%	.
CN(C)C(=O)Nc1cccc(C(F)(F)F)c1	.	.	.	5%	.	3%
Cc1ccc(-n2c(O)c(C=NCc3ccco3)c(=O)[nH]c2=S)cc1C	-7%[7.67 µM]	-2	?	62%	20µM*	.
CCN1C(=O)NC(=O)/C(=C\c2cn(CC(=O)N3CCCCC3)c3ccccc23)C1=O	.	3	.	.	26%	.
COC(=O)[C@@]1(O)C[C@@H]2O[C@@]1(C)n1c3ccccc3c3c4c(c5c6ccccc6n2c5c31)C(=O)NC4	.	-1	.	.	-3%	.
CCCOc1ccc(C(C)=O)cc1Cc1c(O)[nH]c(=S)[nH]c1=O	.	2	.	.	?	.
CC(C)(C)C(=O)CP(=O)(O)O	.	.	.	0%[14.2 µM]	.	2%[13.5 µM]
OCCN1C2CCC1CC(O)(c1ccc(F)cc1)C2 (stereo unspecified)	7%[46.1 µM]	1	5%	6%	6%	8%
C/C(CC(c1ccccc1)c1c(O)c2ccccc2oc1=O)=N\NC(N)=S (stereo unspecified)	6%	11	6%	6%	?	?
CC(C)c1nccn1Cc1ccc(Cl)cc1Cl	.	.	.	-8%[14.2 µM]	.	13%[13.5 µM]
CCOc1ccc(/C=C2/C(=O)NC(=O)N(CCc3ccc(F)cc3)C2=O)cc1	5%	6	-5%	21%	?	1.4µM*
Cn1c(O)c(C(c2ccccn2)c2c(O)n(C)c(=S)[nH]c2=O)c(=O)[nH]c1=S	-3%[46.1 µM]	4	?	-18%	79µM*	-12%
COc1ccc(CCNCc2ccncc2)cc1OC	-6%[46.1 µM]	-4	?	-34%	45µM*	13µM*
CCOP(=S)(OCC)O/N=C(\C#N)c1ccccc1Cl	.	0	.	.	?	.
Cc1ccc(/C=C2/C(=O)NC(=O)N(C)C2=O)cc1	4%	-1	-12%	13%	?	0%
C[C@@H]1NCCc2cc(O)c(O)cc21	.	-7	11µM*	3.5µM*	?	11%[20.9 µM]
Cc1cc(C=C2C(=O)NC(=S)NC2=O)c(C)n1-c1ccc2c(c1)OCO2	13µM*	-1	7%	46%	45µM*	2.8µM*
O=C1CCC[C@H]2[C@H]3CCCN4CCCC(=CN12)[C@@H]34	.	-1	-16%	1%	-17%	0%
NC1(P(=O)(O)O)CCCCC1	.	.	.	-6%[14.2 µM]	.	4%[13.5 µM]
C[C@]12CCC(=O)C=C1CC[C@@H]1[C@@H]2CC[C@@]2(C)[C@H]1CC[C@]2(C)O	-34%	3	1%	7%	11%	6%
C/C1=C/C(=O)O[C@@H]2C[C@@H](CC[C@H](C)/C=C\CC1)O[C@@](O)(C1CSC(=O)N1)C2 (stereo partly specified)	.	-1	.	.	18%	.
Cc1cccc(CN2CCN(Cc3ccc(Cl)cc3)CC2)c1	-2%[46.1 µM]	-12	16µM*	6%	?	?
SMILES	NPSR antag	FBPA coupling cs	KDM4E inh	RGS12 GoLoco inh	Sfp PPTase inh	ALDH1A1 inh
CC(=O)O[C@@H]1[C@@H](O)C2OC3C=C(C)C(=O)[C@@H](O)[C@]3(CO)C1(C)C21CO1 (stereo partly specified)	.	0	.	.	2%	.
COC1=CC(=O)O[C@@H](/C=C/c2ccc3c(c2)OCO3)C1	.	.	.	-19%	.	25µM*
CCCBr	.	.	.	10%	.	5%
CC(=O)[O-].CC(=O)[O-].CC(=O)[O-].[Cr+3]	.	.	.	1%	.	6%
COc1ccc(NC(=O)Cn2c3ccccc3c3nc4n(c(=O)c32)CCS4)cc1	-19%	0	?	21%	1%	?
O=[N+]([O-])c1cc(Cl)c(Cl)c(Cl)c1	.	.	.	7%	.	?
Cc1ccc2c(CN3CC=C(c4ccccc4)CC3)cc(=O)oc2c1C	-13%[46.1 µM]	-2	25µM*	.	-5%	?
NC(=S)N/N=C/c1coc2ccccc2c1=O	-2%[46.1 µM]	-4	0%	6%	6%	14µM*
NC(=O)O	.	1	.	.	12%	.
O=C(O)Cn1cc(/C=C2\C(=O)NC(=O)N(c3ccc(Br)cc3)C2=O)c2ccccc21	.	4	.	.	28µM*	.
Cc1cccc(N=Cc2c(O)n(-c3ccccc3C)c(=O)[nH]c2=O)c1	-21%[46.1 µM]	0	4%	76%	7%	25µM*
Cc1ccc(S(=O)(=O)NCC2CCC(C(=O)NCCCN3CCOCC3)CC2)cc1 (stereo unspecified)	?	-2	-2%	6%	11%	22µM*
CN1CCN(CC#CCOc2ccc(Cl)cc2)CC1	.	-1	.	.	?	.
CCOC(=O)CNC(=O)CSP(=S)(OCC)OCC	-9%[46.1 µM]	0	0%	1%	79µM*	?
C[N+]1(C)CCO[C@](O)(c2ccc(-c3ccc([C@]4(O)C[N+](C)(C)CCO4)cc3)cc2)C1	.	0	5%[25.5 µM]	6%[21.6 µM]	14%	-6%[20.9 µM]
Cc1cccc(CN2CCN(c3ccc(Cl)cc3)CC2)c1	-32%	4	22µM*	-9%	-15%	?
CCOC(=S)SSC(=S)OCC	.	.	.	.	5.6µM*	.
N#CS.N=C=S.N=C=S.[Cu].[NH2-].[NH2-].[NH2-].[NH2-].c1ccc2ncccc2c1	.	.	.	-15%[14.2 µM]	.	3.5µM*
COc1ccc(C(C)=O)cc1COC(=O)c1ccc2ccccc2n1	-3%	0	-12%	3%	19%	14µM*
CN(C)c1ccc(C=C2C(=O)NC(=S)NC2=O)cc1[N+](=O)[O-]	-39%	1	?	-12%	-87%	11µM*
COc1cccc(-c2cc(C(F)(F)F)n3nc(C(=O)N4CCC5(CC4)OCCO5)cc3n2)c1	-15%[46.1 µM]	-5	-9%	5%	-7%	13µM*
O=C1NC(=O)C(=C/C=C/c2coc3ccc(Br)cc3c2=O)C(=O)N1	6%	6	-6%	-176%	-14%	3.2µM*
CCCCn1c(=O)c(C=Nc2cc([N+](=O)[O-])ccc2OC)c(O)n(CCCCl)c1=O	-34%	-5	?	21%	-26%	11µM*
